Results filed as inconclusive are left out. Active and inactive are the calls of the source.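 How the source made its calls, unless noted: active means response below a set limit, under 55% cells CD8-positive and vesicle-bound, and CD8 cells' 90th-percentile brightness under 279; inactive means the rest.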
Columns and labels:
[1] = yeast TOR pathway RPL19A-GFP modulators, primary screen, cell-based, S. cerevisiae, multiplex flow cytometry (AID 1862; in the data active means percent of DMSO control GFP below about 86%;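 further: lower values mimic rapamycin by blocking the RPL19A rise seen in DMSO cells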); conditions: S. cerevisiae RPL19A-GFP strain, flow cytometry fluorescence, 3 h; at 10 µM; stronger effect = lower value
[2] = modulators of MEP2-GFP levels in yeast, primary screen, S. cerevisiae, multiplex flow cytometry (AID 1867;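 active means GFP response, as percent of the DMSO control, above the screen-wide mean plus 3 SD, about 139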;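 further: median GFP channel fluorescence of barcode-gated MEP2-GFP cells measured by flow cytometry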); conditions: S. cerevisiae MEP2-GFP strain, 3 h, at 10 µM, stronger effect = higher value, 100% means same as DMSO wells
[3] = modulators of CIT2-GFP expression in yeast, primary screen, S. cerevisiae, GFP fusion, multiplex flow cytometry (AID 1870;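 active means percent response above a set limit, the screen-wide mean plus 3 SD, cut at about 130% in these data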;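 further: barcoded CIT2-GFP strain pooled with four other GFP strains with rapamycin as positive control; median GFP fluorescence per well over plate mean of DMSO wells so 100% = DMSO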); conditions: 3 h, at 10 µM, stronger effect = higher value
[4] = modulators of LAP4-GFP expression in yeast, primary screen, S. cerevisiae, multiplex flow cytometry (AID 1873;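 active means GFP signal, as percent of the solvent control, above the screen mean plus 3 SD, about 149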); conditions: 3 h, at 10 µM, stronger effect = higher value
[5] = modulators of AGP1-GFP expression in yeast TOR pathway, primary screen, cell-based, multiplex flow cytometry, S. cerevisiae (AID 1887;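 active means GFP signal above the screen-wide mean plus 3 SD, that is over about 124.5% of the solvent control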;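 further: AGP1-GFP fusion strain of S. cerevisiae within a five-strain barcoded multiplex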); conditions: 3 h, at 10 µM, stronger effect = higher value
[6] = inhibitors of CD8+ T cell-vesicle binding, pilot screen, LFA-1/ICAM-1 modulator project, MLPCN validation set, flow cytometry (AID 2523); conditions: 2C mouse CD8+ T cells, at 7 µM, stronger effect = lower value; double positive events: measured here: CD8+/vesicle+ event percentage;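 on vesicle binding response: mean PE anti-B7-1 fluorescence of CD8+ cells relative to row control; 100% = QL9-loaded vesicles with DMSO vehicle in the same plate row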
[7] = target: Integrin beta-1 (Homo sapiens) + Integrin alpha-4 (Homo sapiens) (UniProt P13612+P05556); test: inhibition of HUTS-21 binding to VLA-4, pilot screen, VLA-4 allosteric modulator project, U937 cells, HUTS-21 mAb, flow cytometry, validation set (AID 2674;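 active means inhibition above 50%, about 3 SD of the validation set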;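 further: antibody binding induced by the VLA-4 ligand LDV present at three times its Kd; 0% = LDV ligand with antibody and no compound and 100% = antibody without LDV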); conditions: HUTS-21 LIBS mAb binding, at 6.7 µM, stronger effect = higher value, binding induced by LDV ligand
Integrin beta-1 (Homo sapiens) + Integrin alpha-4 (Homo sapiens), sequence (P05556 whole entry, looked up): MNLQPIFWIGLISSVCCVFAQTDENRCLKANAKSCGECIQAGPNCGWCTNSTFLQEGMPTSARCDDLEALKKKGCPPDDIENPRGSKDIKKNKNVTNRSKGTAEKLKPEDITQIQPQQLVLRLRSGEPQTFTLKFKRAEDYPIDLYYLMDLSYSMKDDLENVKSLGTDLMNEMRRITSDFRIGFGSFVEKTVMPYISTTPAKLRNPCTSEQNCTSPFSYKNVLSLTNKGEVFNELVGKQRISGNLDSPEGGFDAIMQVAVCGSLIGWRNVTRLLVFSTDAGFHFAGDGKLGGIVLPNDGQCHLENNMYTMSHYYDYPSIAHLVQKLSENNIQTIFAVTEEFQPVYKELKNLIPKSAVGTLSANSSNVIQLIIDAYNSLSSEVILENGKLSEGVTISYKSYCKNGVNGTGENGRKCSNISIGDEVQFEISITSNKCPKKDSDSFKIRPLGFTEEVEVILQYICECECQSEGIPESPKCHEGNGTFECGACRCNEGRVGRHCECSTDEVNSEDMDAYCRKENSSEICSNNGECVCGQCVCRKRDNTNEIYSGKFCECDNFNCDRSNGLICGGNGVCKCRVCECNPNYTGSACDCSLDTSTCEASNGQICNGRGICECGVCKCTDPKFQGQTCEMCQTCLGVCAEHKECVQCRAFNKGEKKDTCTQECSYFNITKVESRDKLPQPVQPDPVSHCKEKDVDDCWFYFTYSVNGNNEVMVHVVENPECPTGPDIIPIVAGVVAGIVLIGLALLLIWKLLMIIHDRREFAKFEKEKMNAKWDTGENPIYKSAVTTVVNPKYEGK
Integrin beta-1 (Homo sapiens) + Integrin alpha-4 (Homo sapiens), sequence (P13612 whole entry, looked up): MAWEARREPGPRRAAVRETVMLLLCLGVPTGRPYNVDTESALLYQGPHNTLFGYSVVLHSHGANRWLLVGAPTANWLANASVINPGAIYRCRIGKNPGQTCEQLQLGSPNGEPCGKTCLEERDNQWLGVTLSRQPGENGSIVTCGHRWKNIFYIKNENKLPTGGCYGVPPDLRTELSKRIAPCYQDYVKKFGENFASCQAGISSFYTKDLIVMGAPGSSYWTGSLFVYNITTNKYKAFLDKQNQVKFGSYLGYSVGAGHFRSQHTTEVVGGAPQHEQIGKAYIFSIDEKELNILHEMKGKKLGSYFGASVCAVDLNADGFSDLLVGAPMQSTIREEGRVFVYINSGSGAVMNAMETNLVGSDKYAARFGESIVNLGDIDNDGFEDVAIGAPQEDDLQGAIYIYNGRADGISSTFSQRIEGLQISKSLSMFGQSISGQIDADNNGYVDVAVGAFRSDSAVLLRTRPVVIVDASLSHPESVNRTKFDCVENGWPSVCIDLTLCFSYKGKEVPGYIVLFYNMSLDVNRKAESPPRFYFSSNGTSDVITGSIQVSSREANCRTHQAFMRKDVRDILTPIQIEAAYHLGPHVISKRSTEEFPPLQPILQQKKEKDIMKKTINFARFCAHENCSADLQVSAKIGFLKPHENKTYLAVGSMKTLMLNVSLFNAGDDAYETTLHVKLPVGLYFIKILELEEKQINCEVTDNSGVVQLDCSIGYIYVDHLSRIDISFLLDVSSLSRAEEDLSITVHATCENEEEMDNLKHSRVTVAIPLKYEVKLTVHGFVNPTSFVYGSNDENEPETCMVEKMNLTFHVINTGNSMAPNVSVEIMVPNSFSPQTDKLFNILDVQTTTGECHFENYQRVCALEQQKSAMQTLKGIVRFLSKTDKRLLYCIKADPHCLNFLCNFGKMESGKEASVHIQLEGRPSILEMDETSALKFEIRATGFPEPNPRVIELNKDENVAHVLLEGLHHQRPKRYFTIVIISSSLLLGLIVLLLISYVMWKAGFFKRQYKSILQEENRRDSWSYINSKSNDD

[8] = superoxide lowering in aged yeast cells, pilot screen, validation compound set (AID 2706;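 active means superoxide response below 65% of plate, a cut near 3 SD across the whole screen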;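 further: yeast exposed to compound for one week at 30 degrees C before staining; 100% = mean of all compound wells on the same plate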); conditions: S. cerevisiae aging, superoxide DHE fluorescence; at 10 µM; stronger effect = lower value
[9] = target: Beta-adrenergic receptor kinase 1 (Homo sapiens) (UniProt P25098); test: GRK2 binders displacing RNA aptamer, biochemical, validation, human GRK2, bead flow cytometry (AID 488806;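 active means aptamer binding inhibition above 30%, about 3 SD of noise from non-fluorescent compounds; inactive means inhibition at or below 30%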); conditions: bead-bound GRK2, FAM-aptamer displacement, at 10 µM, stronger effect = higher value
Beta-adrenergic receptor kinase 1 (Homo sapiens), sequence (P25098 whole entry, looked up): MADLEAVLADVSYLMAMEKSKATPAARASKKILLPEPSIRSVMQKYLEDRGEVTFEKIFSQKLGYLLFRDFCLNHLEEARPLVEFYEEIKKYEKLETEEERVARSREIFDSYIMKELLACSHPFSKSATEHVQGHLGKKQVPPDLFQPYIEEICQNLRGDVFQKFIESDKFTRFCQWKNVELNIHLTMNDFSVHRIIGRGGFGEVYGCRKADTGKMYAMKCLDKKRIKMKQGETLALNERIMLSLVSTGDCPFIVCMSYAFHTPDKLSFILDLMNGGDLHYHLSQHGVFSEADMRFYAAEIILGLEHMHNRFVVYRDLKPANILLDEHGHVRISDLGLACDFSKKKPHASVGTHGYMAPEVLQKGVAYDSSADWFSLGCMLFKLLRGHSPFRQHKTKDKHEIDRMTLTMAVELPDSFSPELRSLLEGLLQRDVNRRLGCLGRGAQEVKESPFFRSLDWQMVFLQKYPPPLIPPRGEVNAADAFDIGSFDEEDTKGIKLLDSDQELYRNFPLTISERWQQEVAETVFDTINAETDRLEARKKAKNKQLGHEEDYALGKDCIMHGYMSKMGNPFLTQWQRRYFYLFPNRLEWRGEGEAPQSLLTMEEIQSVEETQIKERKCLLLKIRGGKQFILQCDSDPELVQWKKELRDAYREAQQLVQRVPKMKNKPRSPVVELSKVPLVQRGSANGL

[10] = target: Beta-2 adrenergic receptor (Homo sapiens) (UniProt P07550); test: beta2AR agonists driving receptor internalization, pilot screen, cell-based, FAP fluorogen, flow cytometry, validation set (AID 504459;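 active means percent response above 42, roughly 3 SD of non-fluorescent test compounds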;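 further: agonist-driven loss of surface beta2AR via internalization measured by FAP dye flow cytometry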); conditions: Am2.2-beta2AR cells, FAP surface receptor flow cytometry; at 10 µM; stronger effect = higher value
Beta-2 adrenergic receptor (Homo sapiens), sequence (P07550 whole entry, looked up): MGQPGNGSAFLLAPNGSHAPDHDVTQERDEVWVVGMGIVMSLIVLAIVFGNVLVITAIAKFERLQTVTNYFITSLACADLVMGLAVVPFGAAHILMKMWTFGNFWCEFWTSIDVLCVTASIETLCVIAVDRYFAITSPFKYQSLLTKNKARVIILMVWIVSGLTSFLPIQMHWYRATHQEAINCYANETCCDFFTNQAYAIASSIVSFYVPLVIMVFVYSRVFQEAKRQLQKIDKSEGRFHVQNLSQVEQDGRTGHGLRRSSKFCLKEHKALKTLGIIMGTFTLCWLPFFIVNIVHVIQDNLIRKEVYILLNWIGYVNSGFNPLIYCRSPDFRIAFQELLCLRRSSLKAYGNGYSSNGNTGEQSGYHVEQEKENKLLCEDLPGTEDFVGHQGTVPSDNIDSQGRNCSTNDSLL

[11] = target: AP-2 complex subunit beta (Homo sapiens) (UniProt P63010); test: inhibitors of arrestin peptide binding to AP2, pilot screen, biochemical, validation set, GST-AP2 beads, flow cytometry (AID 504541;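 active means inhibition above 54%, about 3 SD of non-fluorescent compounds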;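 further: AP2 carries R879A mutation and is captured from E. coli lysate; bead-bound FITC arrestin peptide fluorescence measuring arrestin peptide binding to AP2; 0% = DMSO wells and 100% = excess unlabeled arrestin peptide control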); conditions: FITC arrestin peptide, at 10 µM, stronger effect = higher value, AP2 beta2 appendage fragment, R879A mutant
AP-2 complex subunit beta (Homo sapiens), sequence (P63010 whole entry, looked up, the tested form may be a part, one chain of several): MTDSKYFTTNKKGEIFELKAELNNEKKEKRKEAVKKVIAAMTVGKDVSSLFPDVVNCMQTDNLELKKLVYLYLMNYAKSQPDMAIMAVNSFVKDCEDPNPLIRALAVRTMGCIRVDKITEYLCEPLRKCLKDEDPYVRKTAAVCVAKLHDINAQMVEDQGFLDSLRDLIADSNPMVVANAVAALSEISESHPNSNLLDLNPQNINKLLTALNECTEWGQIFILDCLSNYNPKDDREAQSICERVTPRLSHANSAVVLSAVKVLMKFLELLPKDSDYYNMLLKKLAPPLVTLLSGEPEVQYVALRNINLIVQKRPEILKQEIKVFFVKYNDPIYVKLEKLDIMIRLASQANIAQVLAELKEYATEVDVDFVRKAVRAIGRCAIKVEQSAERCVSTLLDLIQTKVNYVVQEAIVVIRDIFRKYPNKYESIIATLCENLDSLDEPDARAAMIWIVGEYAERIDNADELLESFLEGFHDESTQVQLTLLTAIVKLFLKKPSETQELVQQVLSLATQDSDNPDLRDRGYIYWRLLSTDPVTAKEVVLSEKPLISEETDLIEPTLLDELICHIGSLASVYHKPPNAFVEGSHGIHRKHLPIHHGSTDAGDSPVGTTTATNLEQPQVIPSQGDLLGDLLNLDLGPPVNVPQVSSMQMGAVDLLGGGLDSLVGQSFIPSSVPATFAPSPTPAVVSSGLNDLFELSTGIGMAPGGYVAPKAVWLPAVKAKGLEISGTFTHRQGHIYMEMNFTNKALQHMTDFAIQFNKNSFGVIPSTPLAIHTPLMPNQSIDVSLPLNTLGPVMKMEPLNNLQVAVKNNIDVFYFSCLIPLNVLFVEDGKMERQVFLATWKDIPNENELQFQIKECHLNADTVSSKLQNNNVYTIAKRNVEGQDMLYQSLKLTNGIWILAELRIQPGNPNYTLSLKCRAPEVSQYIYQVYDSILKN

[12] = yeast V-ATPase proton transport modulators, S. cerevisiae, pHLuorin, HTS validation (AID 504600; in the data active means response above about 15%;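 further: plate controls were DMSO for no effect and reference compound for full effect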); conditions: S. cerevisiae pHLuorin cytosolic pH, at 10 µM, stronger effect = higher value
[13] = system: anti-desmoglein-3 scFv antibody binding to human DSG3; test: inhibitors of anti-DSG3 scFv binding to DSG3, pilot screen, biochemical, validation compound set, bead-based, flow cytometry (AID 588368;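 active means binding below the plate cutoff, the plate median minus 3 SD, with a reading above zero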;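 further: signal is the median channel fluorescence of bead-bound GFP antibody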); conditions: Protein G beads, DSG3-Fc, scFv-GFP binding, at 10 µM, stronger effect = lower value
[14] = inhibitors of fungal efflux pumps CDR1, CDR2, MDR1, pilot screen, validation compound set, multiplex, phenotypic (AID 588506;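 active means efflux inhibition above 0.42, the validation set average plus 4 SD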;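 further: Nile Red retained in cells so higher fluorescence means more efflux inhibition; 0 = negative control wells and 1 = enniatin B 25 µM full block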); conditions: S. cerevisiae pump-expressing triplex, Nile Red efflux flow cytometry; at 10 µM; stronger effect = higher value; the pumps come from Candida albicans
[15] = target: ATP-binding cassette sub-family B member 6 (Homo sapiens) (UniProt Q9NP58); test: ABCB6 transporter inhibitors, pilot screen, K562-ABCB6 cells, flow cytometry, validation set (AID 588550;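 active means inhibition above the screen-wide mean plus 3 SD, about 51%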;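 further: 0% = DMSO wells and 100% = benzethonium chloride 70 µM positive control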); conditions: K562-ABCB6 porphyrin accumulation, 1 h, at 10 µM, stronger effect = higher value
ATP-binding cassette sub-family B member 6 (Homo sapiens), sequence (Q9NP58 whole entry, looked up): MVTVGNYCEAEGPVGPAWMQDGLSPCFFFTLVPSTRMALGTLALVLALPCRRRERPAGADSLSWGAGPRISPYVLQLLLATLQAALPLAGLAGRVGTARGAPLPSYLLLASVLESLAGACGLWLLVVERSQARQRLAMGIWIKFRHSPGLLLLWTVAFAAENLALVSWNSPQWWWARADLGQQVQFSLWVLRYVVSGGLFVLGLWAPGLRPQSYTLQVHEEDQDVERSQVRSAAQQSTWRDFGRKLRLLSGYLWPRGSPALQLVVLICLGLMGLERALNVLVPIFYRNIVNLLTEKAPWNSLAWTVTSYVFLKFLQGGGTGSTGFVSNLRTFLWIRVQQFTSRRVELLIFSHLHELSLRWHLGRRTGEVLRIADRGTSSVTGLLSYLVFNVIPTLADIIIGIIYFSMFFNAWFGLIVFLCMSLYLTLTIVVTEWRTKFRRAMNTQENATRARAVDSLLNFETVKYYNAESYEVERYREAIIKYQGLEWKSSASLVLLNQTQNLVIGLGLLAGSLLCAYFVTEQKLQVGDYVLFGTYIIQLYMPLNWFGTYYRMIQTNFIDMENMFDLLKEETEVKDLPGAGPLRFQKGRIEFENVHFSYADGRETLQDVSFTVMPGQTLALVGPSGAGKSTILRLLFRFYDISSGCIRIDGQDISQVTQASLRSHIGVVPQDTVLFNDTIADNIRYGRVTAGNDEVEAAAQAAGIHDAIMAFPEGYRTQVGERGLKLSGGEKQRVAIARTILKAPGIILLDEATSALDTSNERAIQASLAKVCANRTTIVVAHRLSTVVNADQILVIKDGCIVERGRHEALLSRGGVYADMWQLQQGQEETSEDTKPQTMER

[16] = promoters of myeloid differentiation in arrested cells, primary screen, cell-based, GFP/MAC1 double positive, flow cytometry, validation set (AID 588685;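 active means differentiation response of at least 50%, scaled between solvent and reference control, from cells with both markers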;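 further: compound exposure lasts four days before antibody staining and flow analysis; 0% = DMSO wells and 100% = 5 µM fulvestrant positive control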); conditions: ER-HoxA9 marrow cells, stronger effect = higher value, normalized: vehicle 0, fulvestrant 100

C[C@]12CC[C@@H]3c4ccc(O)cc4[C@@H](O)C[C@H]3[C@@H]1CC[C@@H]2O
59.1%: double positive events [6]
inactive: percent of DMSO control GFP [1] 103% | GFP response vs DMSO [2] 101% | percent response of DMSO control [3] 108% | GFP response vs DMSO [4] 98% | GFP response, % of DMSO [5] 104% | vesicle binding response [6] 53.4% | inhibition [7] 5.61% | superoxide response (% of plate) [8] 106% | aptamer binding inhibition [9] 26% | response [10] -0.21% | inhibition [11] -3.62% | response [12] -0.11% | binding (% of control) [13] 102% | efflux inhibition (fraction of control) [14] -0.29 | inhibition [15] 11% | differentiation response [16] -3.11%

NC(=O)C1CCCNC1 (stereo not drawn)
75.5%: double positive events [6]
inactive: percent of DMSO control GFP [1] 106% | GFP response vs DMSO [2] 98.7% | percent response of DMSO control [3] 109% | GFP response vs DMSO [4] 98% | GFP response, % of DMSO [5] 105% | vesicle binding response [6] 302% | inhibition [7] 1.59% | superoxide response (% of plate) [8] 104% | aptamer binding inhibition [9] -2% | response [10] 7.03% | inhibition [11] 0.42% | response [12] -3.07% | binding (% of control) [13] 103% | efflux inhibition (fraction of control) [14] 0.11 | inhibition [15] 10% | differentiation response [16] 8.59%

Cc1ccccc1-c1nn(-c2ccc(F)cc2F)cc1CNCCN(C)C
62%: double positive events [6]
inactive: percent of DMSO control GFP [1] 106% | GFP response vs DMSO [2] 103% | percent response of DMSO control [3] 116% | GFP response vs DMSO [4] 98.6% | GFP response, % of DMSO [5] 102% | vesicle binding response [6] 51.7% | inhibition [7] 13% | superoxide response (% of plate) [8] 90.2% | aptamer binding inhibition [9] -11% | response [10] -7.22% | inhibition [11] -6% | response [12] 3.34% | binding (% of control) [13] 103% | efflux inhibition (fraction of control) [14] -0.07 | inhibition [15] -15% | differentiation response [16] -5.62%

Clc1cc(-c2ccc(/C=N/n3cnnc3)o2)ccc1Br
inactive: percent of DMSO control GFP [1] 100% | GFP response vs DMSO [2] 103% | percent response of DMSO control [3] 102% | GFP response vs DMSO [4] 114% | GFP response, % of DMSO [5] 99.9% | vesicle binding response [6] 130% | inhibition [7] -3.77% | superoxide response (% of plate) [8] 97% | aptamer binding inhibition [9] -5% | response [10] -6.37% | inhibition [11] 0.75% | response [12] 3.36% | binding (% of control) [13] 98.8% | efflux inhibition (fraction of control) [14] -0.36 | inhibition [15] -9% | differentiation response [16] -4.57%
56.6%: double positive events [6]

CSCC[C@H](NC(=O)OC(C)(C)C)C(=O)N1CCC(C(=O)N[C@@H](C)C(=O)O)CC1
65.4%: double positive events [6]
inactive: percent of DMSO control GFP [1] 99.6% | GFP response vs DMSO [2] 105% | percent response of DMSO control [3] 102% | GFP response vs DMSO [4] 89.4% | GFP response, % of DMSO [5] 98.8% | vesicle binding response [6] 154% | inhibition [7] 9.71% | superoxide response (% of plate) [8] 98.8% | aptamer binding inhibition [9] 2% | response [10] 6.5% | inhibition [11] -16% | response [12] -1.98% | binding (% of control) [13] 103% | efflux inhibition (fraction of control) [14] -0.22 | inhibition [15] 8% | differentiation response [16] 0.41%

CCN(CC)CCOC(=O)C(c1ccccc1)c1ccccc1
inactive: percent of DMSO control GFP [1] 102% | GFP response vs DMSO [2] 108% | percent response of DMSO control [3] 91.9% | GFP response vs DMSO [4] 90.1% | GFP response, % of DMSO [5] 95.6% | vesicle binding response [6] 91.8% | inhibition [7] -4.6% | superoxide response (% of plate) [8] 105% | aptamer binding inhibition [9] 3% | response [10] 2.02% | response [12] -3.97% | binding (% of control) [13] 99% | efflux inhibition (fraction of control) [14] 0.3 | inhibition [15] 6% | differentiation response [16] 37.4%
59.4%: double positive events [6]
active: inhibition [11] 59.1%

CCOc1ccc(CC2CCC(=O)NC2=O)cc1 (stereo not drawn)
inactive: percent of DMSO control GFP [1] 103% | GFP response vs DMSO [2] 102% | percent response of DMSO control [3] 104% | GFP response vs DMSO [4] 110% | GFP response, % of DMSO [5] 115% | vesicle binding response [6] 156% | inhibition [7] -3.67% | superoxide response (% of plate) [8] 105% | aptamer binding inhibition [9] 6% | response [10] -15.9% | inhibition [11] 12.5% | response [12] -1.14% | binding (% of control) [13] 95.7% | efflux inhibition (fraction of control) [14] 0 | inhibition [15] 9% | differentiation response [16] 20.6%
64%: double positive events [6]

CC(C)NS(=O)(=O)c1ccc(OCC(=O)Nc2cccc(F)c2)cc1
inactive: percent of DMSO control GFP [1] 101% | GFP response vs DMSO [2] 98.7% | percent response of DMSO control [3] 106% | GFP response vs DMSO [4] 89.3% | GFP response, % of DMSO [5] 92.4% | vesicle binding response [6] 143% | inhibition [7] -11.8% | superoxide response (% of plate) [8] 95.1% | aptamer binding inhibition [9] 3% | response [10] 3.73% | inhibition [11] 5.6% | response [12] -2.45% | binding (% of control) [13] 98.5% | efflux inhibition (fraction of control) [14] 0.22 | inhibition [15] 7% | differentiation response [16] -10.4%
59.7%: double positive events [6]

CCc1nc2ccccc2c(NC(=O)CN2CC(C)CC(C)C2)c1C (stereo not drawn)
inactive: percent of DMSO control GFP [1] 99% | GFP response vs DMSO [2] 105% | percent response of DMSO control [3] 101% | GFP response vs DMSO [4] 90.7% | GFP response, % of DMSO [5] 96.2% | vesicle binding response [6] 179% | inhibition [7] -7.72% | superoxide response (% of plate) [8] 105% | aptamer binding inhibition [9] -2% | response [10] 0.46% | inhibition [11] -1.11% | response [12] 9.89% | binding (% of control) [13] 93.8% | efflux inhibition (fraction of control) [14] 0.11 | inhibition [15] 10% | differentiation response [16] 0.24%
63.1%: double positive events [6]

Source: PubChem BioAssay
